AID504770: E. coli YBA685 growth inhibition, screen for V. cholerae RctB inhibitors | E. coli YBA685 rctB-dependent plasmid, OD600 growth, 3 h; active compounds read low | 130,000 tested, 0.27% active | z-score (no concentration beside the values); in the data active = z-score below about -2, passing the limit was not always enough
MbtI inh: blocks the Mycobacterium tuberculosis siderophore enzyme MbtI; P9WFX0; purified MbtI enzyme, fluorescence intensity read-out; inhibition, % (concentration not given with the values); 100,000 tested, 0.89% active; AID 493033; in the data active = inhibition mostly above about 56%, no sharp cut-off; inactive = mostly below about 77%
Target sequence (P9WFX0 whole entry, looked up): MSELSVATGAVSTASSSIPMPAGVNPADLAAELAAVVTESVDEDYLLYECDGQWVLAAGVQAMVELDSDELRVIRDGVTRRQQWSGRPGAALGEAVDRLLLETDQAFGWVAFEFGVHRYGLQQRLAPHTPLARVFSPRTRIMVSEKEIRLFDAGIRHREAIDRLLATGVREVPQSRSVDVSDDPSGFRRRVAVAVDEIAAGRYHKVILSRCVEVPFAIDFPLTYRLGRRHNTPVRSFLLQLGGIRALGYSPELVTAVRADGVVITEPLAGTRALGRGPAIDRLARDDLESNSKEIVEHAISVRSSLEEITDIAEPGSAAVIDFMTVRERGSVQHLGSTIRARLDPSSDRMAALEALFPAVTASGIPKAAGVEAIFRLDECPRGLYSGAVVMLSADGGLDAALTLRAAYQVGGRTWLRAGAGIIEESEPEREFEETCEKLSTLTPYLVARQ
Mtb MenB inh: Mtb MenB enzyme inhibition. inhibition, % (concentration not given with the values). MenB enzyme assay, absorbance read-out. AID 540299. 100,000 tested, 0.43% active. P9WNP5; in the data active = inhibition above about 21%, passing the limit was not always enough
PV pol inh: inhibitors of poliovirus RNA polymerase binding and polymerization; % elongation, % (compound at 16.7 µg/mL); poliovirus polymerase elongation, fluorescence polarization; active compounds read low; 150,000 tested, 0.66% active; in the data active = % elongation below about 90%
A number is an active result; - = inactive; . = no result given; ! = not confirmed by another sample. Only some compounds are listed: those with a hit (about 1.4% of all), similar ones and a draw of the others.

SMILES	AID504770	MbtI inh	Mtb MenB inh	PV pol inh
COc1cccc(NC(=O)Cn2sc3ccccc3c2=O)c1	-2.55	-	-	-
Cc1ccc(C(=O)Nc2cccc(O)c2)cc1	-2.35	-	-	-
S=c1nc(-c2ccccc2)[nH]n1CN1CCc2ccccc2C1	-	95.7	-	-
O=C1c2ccccc2-c2onc3ccc(Oc4c(F)c(F)c(F)c(F)c4F)c1c23	-2.2	-	-	-
O=C(O)CCC(C(=O)O)N1C(=O)/C(=C/C=C/c2ccco2)SC1=S (stereo not drawn)	-	-	-	89.0
CC(C)c1ccc(-n2c(=O)[nH]c3ccccc3c2=O)cc1	-	-	-	73.0
C=CCN(C(=O)Cn1ncc2c(=O)oc3ccccc3c21)c1ccccc1	-	.	.	.
Oc1ccc(/C=N/n2cnn(Cc3ccccc3Cl)c2=S)c(O)c1	-	-	-	87
N#C/C(=C(/O)CSc1nc2ccccc2o1)c1nc2ccccc2[nH]1	-	-	-	-
COCCNC(=S)N1CCn2c1nc1ccccc12	-	84	-	-
Cn1cc(C(=O)Nc2cccnc2)c2ccccc2c1=O	-	-	-	-
Cc1noc(C)c1COC(=O)Cc1c[nH]c2ccccc12	-	-	-	-
Cc1conc1NC(c1cccs1)c1ccc2cccnc2c1O (stereo not drawn)	-	96.7	-	-
O=C1NC(=S)N(c2ccccc2)C(=O)/C1=C\c1ccoc1	-	69	-	-
O=C(O)c1coc(=O)c(Br)c1	-4.7	-	.	.
Cc1cccc(C(=O)Nc2nccs2)c1	-3.1	.	.	.
O=C(O)CCOc1ccc(Cl)cc1	-	.	.	.
Cc1ccc(-c2nc(NC(=O)C(C(C)C)N3C(=O)c4ccccc4C3=O)sc2C)cc1 (stereo not drawn)	-	-	-	-
O=C1CSC(=S)N1Nc1ccccc1	-	75.8	-	-
CC(C)(C)OC(=O)N1CCN(C2CC(=O)N(c3ccccc3)C2=O)CC1 (stereo not drawn)	-	-	-	-
NC(=S)N/N=C/c1ccc(N2CCOCC2)s1	-	89	-	-
CC(C)C(=O)Nc1ccc(-c2nc3ccccc3c(=O)[nH]2)cc1	-	-	-	-
O=c1[nH]c(SCc2ccccc2)nc2ccccc12	-	-	.	.
CCNC(=O)CNCc1c(C)nn(CC(C)C)c1Cl	-	-	-	-
Cc1nnc2c(NCCN3CCN(c4cccc(Cl)c4)CC3)nc3ccccc3n12	-	-	-	-
SMILES	AID504770	MbtI inh	Mtb MenB inh	PV pol inh
O=c1/c(=C/c2c(F)cccc2Cl)sc2nc3ccccc3n12	-	.	.	.
COC(=O)c1cc(-c2ccccc2)nc2ccc(C)cc12	-	-	-	-
O=C(Nc1ccccc1)c1cc(Cl)ccc1O	-2.65	-	.	-
Cc1ccc(C(=O)CSc2ncn[nH]2)c(C)c1	-	70	-	-
O=C(Oc1cccc(Cl)c1Cl)c1ccncc1	-	-	-	4.0
CCN(CC)CCNC(=O)c1ccc2c(=O)n3nc(Nc4ccccc4OC)sc3nc2c1	.	.	.	65.0
COc1ccc(-c2cc3nccc(-c4cc(Cl)c(C)cc4O)n3n2)cc1	.	.	.	86.0
Cc1ccc(-c2nc(SCC(=O)c3ccc(Cl)cc3)n[nH]2)cc1	-	.	.	.
CN(C)C(=S)Nc1nc2ccccc2s1	-	71	-	-
Cc1cc(C)c(S(=O)(=O)N2CCCCC2)cc1C	-	.	.	.
CCOc1cc(CNS(=O)(=O)c2ccc3c(c2)CCCC(=O)N3)cc(OCC)c1OCC	-	-	-	-
CN1CCN(C(=O)c2cc3ccccc3nc2Cl)CC1	-	.	.	.
O=c1[nH]c2ccccc2c(O)c1-c1nc2ccccc2c(=O)[nH]1	-	-	43	-
O=C1c2ccccc2C(=O)c2c1oc1c3c(ccc21)OCN(C1CCS(=O)(=O)C1)C3 (stereo not drawn)	-	-	-	87.0
CSC(C)C(=O)C1=C(O)c2ccccc2C1=O (stereo not drawn)	-	.	.	.
CC1Sc2nnc(C(C)(C)C)n2N=C1c1ccc(Cl)cc1 (stereo not drawn)	-	-	-	76
Cc1ccc(-c2csc3nnc(SCC(N)=O)n23)cc1	-	-	37	-
S=c1[nH]c2ccccc2n1-c1ccccc1	-	92	-	78
CSc1nc2sc3c(c2c2nncn12)CCC(C(C)(C)C)C3 (stereo not drawn)	-	-	-	-
Oc1nc2c(Cl)c(Cl)c(Cl)cc2o1	-	-	-	-
COc1ccc2c(c1)Cc1sc(NC(=O)c3cccc(C)c3)nc1-2	.	.	.	56
CC(C)(C)c1ccc(NC(=O)CSc2nnnn2-c2ccccc2)cc1	-	.	.	.
COc1ccc(CCNC(=O)c2ccc3c(c2)N(Cc2cccc(C)c2)C(=O)c2ccccc2S3(=O)=O)cc1OC	.	.	.	82.0
O=C(CSC1=NCCc2ccccc21)c1ccccc1Cl	-	-	-	68.0
Cc1nnc(SCc2ccc(C(=O)c3ccc(F)cc3)cc2)[nH]c1=O	-	.	.	.
SMILES	AID504770	MbtI inh	Mtb MenB inh	PV pol inh
Cc1c(C(=O)CSc2ncc(C#N)c(N)n2)c2ccccc2n1C	-	.	30	-
CCOC(=O)c1sc(N(Cc2ccccc2)C(=O)CSc2nnc3n2CCCCC3)nc1C	-	-	-	-
CCOC(=O)c1c(NC(=S)Nn2cnnc2)sc2c1CCCCCC2	-	89	-	-
CN(C)CCn1c(N)c(-c2nc3ccccc3n2C)c2nc(C#N)c(C#N)nc21	-	-	.	.
Cc1ccc(C)c(SCC(=O)NC(C)C(c2cccs2)N2CCCC2)c1 (stereo not drawn)	-	-	.	-
C=CCNC(=S)N1CCC(C(=O)c2ccc(C)cc2)CC1	-	-	-	-
CCOC(=O)c1sc(Br)nc1C	-	.	.	.
O=C(CC(SC1CCCCC1)C(=O)O)c1ccc(Br)cc1 (stereo not drawn)	-	.	-	-
COC(=O)C1CC(=O)OC1c1ccccc1 (stereo not drawn)	-	-	.	.
CCn1c(COc2cccc(C)c2)nnc1SCC(=O)NC(C)(C)C	-	-	41.0	-
CCCn1c(SC(C)C(=O)Nc2ccc(C#N)cc2)nc2ccccc21 (stereo not drawn)	-	-	-	-
S=c1[nH]nc(SCc2ccccc2)s1	-	87	-	-
Cn1cc(NC(=O)Nc2ccccc2F)c2ccccc2c1=O	-	-	-	84.0
Nn1c(-c2ccco2)n[nH]c1=S	-	-	-	-
CCCN(Cc1nnc(-c2ccco2)o1)C(=O)c1cccnc1SCc1c(C)noc1C	-	-	-	89
O=C1CN=C(Nc2ccccc2Cl)N1Cc1ccccc1	-	-	-	-
Cc1cc(-c2nnc(-c3ccc(Cl)cc3)o2)no1	-	-	-	-
CCOC(=O)c1c(CN2CCOCC2)n(C)c2ccc(O)cc12	-	.	-	68
O=C(CCCn1sc2ccccc2c1=O)Nc1ccccc1F	-	-	-	-
Cc1nc(C)c(/C(O)=C/c2nc3cc(Cl)ccc3oc2=O)o1	-	-	-	-

Screening data from PubChem.
